In PubChem BioAssay (NCI):
Compounds without any hit were thinned out: in the full panel of roughly 83,000, 20% have a hit.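 48-hour exposure, single concentration, 96-well plates; percent growth endpoint where 0 means no net growth. Active: below 10.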 Activity calls are given as the source filed them.

Assays:
Assay in all cases: NCI-60 one-dose screen, 48 h (100 = growth as untreated, 0 = no growth, -100 = all killed)
[1] = test system: SR leukemia; conditions: 10 µM unless noted
[2] = test system: RPMI-8226 leukemia
[3] = test system: OVCAR-8 ovarian
[4] = test system: OVCAR-5 ovarian
[5] = test system: OVCAR-4 ovarian
[6] = test system: SK-OV-3 ovarian
[7] = test system: IGROV1 ovarian
[8] = test system: OVCAR-3 ovarian
[9] = test system: HS 578T breast
[10] = test system: NCI/ADR-RES ovarian

Measured: growth

O=C1CCC(N2C(=O)c3cccc(NCCCCCC(=O)N4CCN(c5ccc6nc7c(nc6c5C(F)(F)F)C(=O)c5ncccc5C7=O)CC4)c3C2=O)C(=O)N1 (configuration not stated)
inactive: [10]; 10 µM unless noted 19.6%
active: [1] 8.9% | [2]; 10 µM unless noted -0.232% | [3]; 10 µM unless noted -53.3% | [4]; 10 µM unless noted -90.5% | [5]; 10 µM unless noted -83.4% | [6]; 10 µM unless noted -66.9% | [7]; 10 µM unless noted -75.4% | [8]; 10 µM unless noted -50.4% | [9]; 10 µM unless noted -11.5%

CN1CCN(C(=O)Oc2cc3c(c4ccccc24)[C@H](CCl)CN3C(=O)c2cc3cc(OCCCN4CCC4)ccc3[nH]2)[C@H]2CSSC[C@H]21
active: [1] -21.2% | [2]; 10 µM unless noted -31.2% | [3]; 10 µM unless noted -13.1% | [4]; 10 µM unless noted -19.6% | [5]; 10 µM unless noted -1.62% | [6]; 10 µM unless noted -16.5% | [7]; 10 µM unless noted 4.39% | [8]; 10 µM unless noted -10.9% | [10]; 10 µM unless noted -29.2%

COc1cc(CNC(=O)C[C@H](C)CCC=C(C)C)ccc1OCc1cn(-c2cccc(C(F)(F)F)c2)nn1
inactive: [1] 41.5% | [2]; 10 µM unless noted 89.8% | [3]; 10 µM unless noted 28.1% | [4]; 10 µM unless noted 97.5% | [5]; 10 µM unless noted 45.1% | [6]; 10 µM unless noted 89% | [7]; 10 µM unless noted 102% | [8]; 10 µM unless noted 103% | [9]; 10 µM unless noted 94.3% | [10]; 10 µM unless noted 44%

Oc1ccc(Cl)c(Nc2nc(SCCN3CCOCC3)nc3c2cnn3CC(Cl)c2ccc(Br)cc2)c1 (configuration not stated)
active: [1] -26.7% | [7]; 10 µM unless noted 1.12%
inactive: [2]; 10 µM unless noted 19.2% | [3]; 10 µM unless noted 16.5% | [4]; 10 µM unless noted 50.4% | [5]; 10 µM unless noted 31.7% | [6]; 10 µM unless noted 65.8% | [8]; 10 µM unless noted 29.9% | [10]; 10 µM unless noted 13.5%

COc1ccc(/C=C/c2nc3ccccc3n3c(-c4cccc([N+](=O)[O-])c4)nnc23)cc1
active: [1] -33.3% | [2]; 10 µM unless noted -18.3% | [3]; 10 µM unless noted -43.6% | [4]; 10 µM unless noted -59.9% | [5]; 10 µM unless noted -14.6% | [7]; 10 µM unless noted -69% | [8]; 10 µM unless noted -77.4% | [10]; 10 µM unless noted -27%
inactive: [6]; 10 µM unless noted 25.6%

CC/C(=C(/c1ccc(O)cc1)c1ccc(OCCN(C)C(=O)COCCOCCNC(=O)Cc2ccc3c(c2)CN([C@@H]2CCC(=O)NC2=O)C3=O)cc1)c1ccccc1
inactive: [2]; 1 µM 90.3% | [2]; 10 µM 72% | [3]; 1 µM 93.9% | [3]; 10 µM 21.9% | [4]; 1 µM 95.3% | [4]; 10 µM 86.6% | [5]; 1 µM 101% | [5]; 10 µM 59.2% | [6]; 1 µM 86.1% | [6]; 10 µM 71.6% | [7]; 1 µM 50% | [7]; 10 µM 17.8% | [8]; 1 µM 95.6% | [8]; 10 µM 61.3% | [9]; 1 µM 64.8% | [9]; 10 µM 19.1% | [10]; 1 µM 103% | [10]; 10 µM 107%

CCOC(=O)c1ccc(NC(=S)NC(=O)c2ccc(NC(=O)C(C)C)cc2OC)cc1
active: [1] 0.956% | [2]; 10 µM unless noted 0.989%
inactive: [3]; 10 µM unless noted 35.1% | [4]; 10 µM unless noted 90.1% | [5]; 10 µM unless noted 27.2% | [6]; 10 µM unless noted 100% | [7]; 10 µM unless noted 64.5% | [8]; 10 µM unless noted 57.4% | [10]; 10 µM unless noted 23%

O=C1NC(=NC23CC4CC(CC(C4)C2)C3)N/C1=C\c1ccc2ncccc2c1
active: [2]; 10 µM unless noted -31.1% | [3]; 10 µM unless noted 5.28% | [5]; 10 µM unless noted -14.4% | [6]; 10 µM unless noted -57.4% | [7]; 10 µM unless noted 8.97% | [8]; 10 µM unless noted -55.3% | [9]; 10 µM unless noted -15.3% | [10]; 10 µM unless noted -28.7%
inactive: [4]; 10 µM unless noted 45.7%

COc1ccc(-c2nc3ccc(-c4nnc(SCc5ccccc5)o4)cc3[nH]2)cc1
inactive: [4]; 10 µM unless noted 46.8%
active: [1] 6.93% | [2]; 10 µM unless noted 7.16% | [3]; 10 µM unless noted -36.8% | [5]; 10 µM unless noted -57.7% | [6]; 10 µM unless noted 5.77% | [7]; 10 µM unless noted -17.1% | [8]; 10 µM unless noted -33.1% | [10]; 10 µM unless noted -65.6%

COc1cc(CNC(=O)[C@]23CCC(C)(C)CC2C2=CCC4[C@@]5(C)CCC(OC(C)=O)C(C)(C)C5CC[C@@]4(C)[C@]2(C)CC3)ccc1OCc1cn(-c2ccc(Cl)cc2Cl)nn1 (some centres not stated)
inactive: [1] 103% | [2]; 10 µM unless noted 89.9% | [3]; 10 µM unless noted 102% | [4]; 10 µM unless noted 102% | [5]; 10 µM unless noted 102% | [6]; 10 µM unless noted 112% | [7]; 10 µM unless noted 92.8% | [8]; 10 µM unless noted 112% | [10]; 10 µM unless noted 120%

O=C(Cn1c(-c2ccccc2)nc2ccccc21)N=Nc1c(O)[nH]c2ccc(Br)cc12
inactive: [2]; 10 µM unless noted 21.9%
active: [1] -25.7% | [3]; 10 µM unless noted -39.2% | [4]; 10 µM unless noted 0.0575% | [5]; 10 µM unless noted -62.1% | [6]; 10 µM unless noted -47.9% | [7]; 10 µM unless noted -41.8% | [8]; 10 µM unless noted -22.5% | [10]; 10 µM unless noted -55.7%

O=C(N/N=C/c1occc1Br)c1[nH]c2ccc(Br)cc2c1-c1ccccc1
active: [1] -9.6% | [2]; 10 µM unless noted -4.48% | [3]; 10 µM unless noted -51.7% | [4]; 10 µM unless noted -99.8% | [5]; 10 µM unless noted -87% | [6]; 10 µM unless noted -85.3% | [7]; 10 µM unless noted -92.8% | [8]; 10 µM unless noted -73.7% | [10]; 10 µM unless noted -53.5%

CC/C(=C(\c1ccc(O)cc1)c1ccc(OCCN(C)C(=O)CCOCCNC(=O)c2ccc3c(c2)CN([C@@H]2CCC(=O)NC2=O)C3=O)cc1)c1ccccc1
inactive: [2]; 1 µM 99.1% | [2]; 10 µM 93.9% | [3]; 1 µM 103% | [3]; 10 µM 77.6% | [4]; 1 µM 93.4% | [4]; 10 µM 79.5% | [5]; 1 µM 109% | [5]; 10 µM 96.1% | [6]; 1 µM 82.7% | [6]; 10 µM 87.9% | [7]; 1 µM 70.4% | [7]; 10 µM 53.6% | [8]; 1 µM 93.7% | [8]; 10 µM 105% | [9]; 1 µM 75.9% | [9]; 10 µM 69.3% | [10]; 1 µM 106% | [10]; 10 µM 102%
